Experimental data taken from PubChem BioAssay AID624351 (Southern Research Specialized Biocontainment Screening …, 2012).
Hit rate of the full screen: of about 2,400 compounds, about 1,400 (58%) were called active.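 The calls were made as follows: active = inhibition of 30% or more at any tested dose; inconclusive = primary hits over the limit that were never retested; inactive = the rest.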 So high a share suggests a set chosen from earlier hits. The list shows a part of the results.

Test: ADP Hunter readout inhibition without MgcRacGAP – biochemical, coupled enzyme counter-screen, artefact control for MgcRacGAP inhibitor project, dose response (AID 624351);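 also: signal is the ADP detection kit reading of free GDP without any GAP enzyme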;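 as to inhibition: 0% = median positive control wells and 100% = median negative control wells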
Details: fluorescence, no MgcRacGAP; series mostly up to 80 µM; inhibition: at the top concentration
With CN1CCN(/N=C/c2nc(-c3ccccc3)n3ccccc23)CC1 the IC50 was 35.6 µM (active).
In the case of CN(C)c1ccc(NC(=O)CN2C(=O)c3ccccc3C2=O)cc1, the IC50 is reported as 83.9 µM (active).
With COC(=O)c1[nH]c2ccccc2c1NC(=O)Oc1ccccc1 the IC50 was 15.6 µM (active).
In the case of Oc1ccc(-c2csc(Nc3ncccn3)n2)cc1, the IC50 is reported as 21.3 µM (active).
For CN=c1scc(C)n1/N=C/c1cc(Br)c(O)c(OC)c1, the IC50 was 12.6 µM (active).
For Cc1ccc(N2C(N)=C(C#N)C3(C(=O)N(C)c4ccccc43)C3=C2CC(C)(C)CC3=O)cc1Cl (stereo not given), the “inhibition” value was 1.04% (inactive).
For COc1cc2c(cc1OC)C(/C=C/c1ccco1)=NCC2, the “inhibition” value was 3.65% (inactive).
For Oc1ccc(N2CCN(C(=S)NCCc3ccccc3)CC2)cc1, the IC50 was 32.2 µM (active).
For CC1=CC(C)(C)N(C(=O)CNC2CCCC2)c2cc(C)ccc21, the “inhibition” value was 20.2% (inactive).
For COCCNCc1nc2sc(C)c(-c3ccccc3)c2c(=O)[nH]1, the “inhibition” value was 12.2% (inactive).
With c1ccc(-c2ccccc2OCCN2CCOCC2)cc1 the “inhibition” value was 21.1% (inactive).
With Cc1c(N(C)C)nc2ccccc2c1N the “inhibition” value was 21.5% (inactive).
In the case of Cc1ccc(OC(=S)Nc2ccc(O)cc2)cc1, the IC50 is reported as 34.5 µM (active).
With COc1cc(/C=N/NC(=O)C(=O)NCC2CCCO2)ccc1O (stereo not given) the IC50 was 31.2 µM (active).
For Cc1cccc(NC(=O)CCC(=O)N/N=C/c2ccc(O)cc2O)c1, the IC50 was 72.4 µM (active).
With CN(C)CCNc1ccc2ncn3c4ccc(O)cc4c(=O)c1c23 the “inhibition” value was 27.1% (inactive).
For O=C1Nc2ccccc2C1=Nc1ccc2[nH]c3ccccc3c2c1, the IC50 was 23.4 µM (active).
For O=S(=O)(Nc1ccccc1F)c1cccc(NC(=S)NCCN2CCOCC2)c1, the “inhibition” value was 2.85% (inactive).
In the case of COc1ccc(OC(=O)C2CC(=O)N(c3ccc(C)cc3)C2)cc1 (stereo not given), the “inhibition” value is reported as 13.7% (inactive).
In the case of COc1ccc(N2C(S)=C(C#N)C(=O)NC2c2ccco2)cc1 (stereo not given), the “inhibition” value is reported as 6.86% (inactive).
For CC(=O)NN1C(=O)/C(=C\c2ccc(Br)o2)SC1=S, the “inhibition” value was 6.09% (inactive).
In the case of Cc1ccc(NC(=O)CCC(=O)N/N=C/c2ccc(O)cc2O)cc1, the IC50 is reported as 61.8 µM (active).
With CCOC(=O)C1=C(COC(=O)/C=C/c2ccc(O)c(OC)c2)NC(=O)NC1C (stereo not given) the IC50 was 53.1 µM (active).
In the case of COc1ccc(CN2CCN(Cc3ccc(C(F)(F)F)cc3)CC2)cc1, the “inhibition” value is reported as 23.6% (inactive).
With O=C(Nc1nc(-c2ccncc2)cs1)C1COc2ccccc2O1 (stereo not given) the “inhibition” value was -0.97% (inactive).
For COc1cc(/C=N/NC(=O)CN(Cc2ccco2)S(=O)(=O)c2ccccc2)ccc1O, the IC50 was 49.9 µM (active).
In the case of COc1ccc2nc(C)cc(N/N=C/c3cccc(OC)c3O)c2c1, the “inhibition” value is reported as 25% (inactive).
With COc1cc(/C=C/C(=O)OCc2cn3cc(Cl)ccc3n2)ccc1O the IC50 was 36.2 µM (active).
With Cc1cccc(-n2c(=O)c3ccccc3n3c(=S)[nH]nc23)c1C the IC50 was 34 µM (active).
In the case of O=C(/C(=C/c1cccnc1)n1ccnc1)c1ccc(Cl)cc1Cl, the “inhibition” value is reported as 3.8% (inactive).
For CCOC(=O)c1sc(=S)[nH]c1C, the IC50 was 46 µM (active).
For Cc1cc(=O)oc2c(O)c(O)ccc12, the IC50 was 28.8 µM (active).
In the case of COCCNCC(=O)Nc1nc(C)cs1, the “inhibition” value is reported as 19.2% (inactive).
With CC(C)c1ccc(CNc2ccc(N3CCOCC3)cc2)cc1 the IC50 was 7.52 µM (active).
With COc1ccc(NC(=S)Nc2cccc3ccccc23)cc1OC the “inhibition” value was 27.8% (inactive).
For Cc1cccc(-c2n[nH]c(=S)n2/N=C/c2ccco2)c1, the IC50 was 78.9 µM (active).
In the case of COc1cc(C=C2C(=O)c3ccccc3C2=O)cc(OC)c1OC, the “inhibition” value is reported as -0.2% (inactive).
In the case of CCOc1ccc(CNC2CCCc3ccccc32)cc1 (stereo not given), the “inhibition” value is reported as 16.4% (inactive).
In the case of O=C(CNc1ccc(Oc2ccccc2)cc1)N1CCOCC1, the “inhibition” value is reported as 17.7% (inactive).
For Oc1ccc(/C=C/c2ccc3ccccc3n2)cc1, the IC50 was 30.7 µM (active).
In the case of Nc1ccc2cc3[nH]c4cc(N)ccc4c3nc2c1, the “inhibition” value is reported as -9.55% (inactive).
With Cc1ccc(Nc2c(-c3ccco3)nc3ccccn23)cc1 the “inhibition” value was 17.8% (inactive).
In the case of Clc1ccccc1CNCc1ccc2c(c1)OCO2, the “inhibition” value is reported as 19.8% (inactive).
With O=C(c1cccs1)N1CCN(Cc2ccncc2)CC1 the “inhibition” value was 21.7% (inactive).
For CCN1CCN(CCOc2cccc(Oc3ccccc3)c2)CC1, the “inhibition” value was 21.4% (inactive).
With O=c1c(O)c(-c2ccc(O)cc2)oc2cc(O)cc(O)c12 the IC50 was 34.5 µM (active).
For Cn1cccc1/C=N/N1CCN(c2ccccc2)CC1, the IC50 was 78.7 µM (active).
In the case of CCOCCCNC(=S)N1CCN(Cc2ccc3c(c2)OCO3)CC1, the “inhibition” value is reported as 21.8% (inactive).
In the case of COc1cc(OC)c(CN2CCCN(C)CC2)cc1Br, the “inhibition” value is reported as 21% (inactive).
For COc1cccc(/C=C2\C(=O)C(=O)c3ccccc32)c1, the “inhibition” value was -1.01% (inactive).
In the case of COc1cc(/C=N/NC(=O)/C(=C/c2ccccc2)CCO)ccc1O, the IC50 is reported as 45.8 µM (active).
For COc1cccc(OC)c1OCCCN1CCOCC1, the “inhibition” value was 15.1% (inactive).
For COCC(C)NCc1ccc(OC)c(Br)c1 (stereo not given), the “inhibition” value was 20.1% (inactive).
With COc1ccc(C)cc1NCc1cccc(OC)c1OC the IC50 was 70.3 µM (active).
With O=C(CNS(=O)(=O)c1ccccc1)N/N=C/c1ccc(O)cc1 the IC50 was 61.6 µM (active).
With COc1cc(/C=N/Nc2nc3ccccc3s2)ccc1O the IC50 was 67.7 µM (active).
In the case of COc1ccc(NCCC(O)c2ccc(Cl)cc2)cc1 (stereo not given), the IC50 is reported as 28 µM (active).
For COc1cc2c(cc1N)-c1ccc(N)cc1C2=O, the IC50 was 16.5 µM (active).
With Cc1cc(OCCCN2CCN(Cc3ccccc3)CC2)ccc1[N+](=O)[O-] the “inhibition” value was 24.2% (inactive).
With COc1ccc(C(=O)/C=C/c2ccc(O)cc2)cc1 the IC50 was 42.2 µM (active).
With COc1ccc(Br)cc1CN1CCN(C(=O)c2ccc(F)cc2)CC1 the “inhibition” value was 20.3% (inactive).
With CC(C(=O)NC1CCCCC1)N1CCN(C)CC1 (stereo not given) the “inhibition” value was 24.7% (inactive).
In the case of C/C=C/C=C/C(=O)[C@@H]1[C@@H]([C@]2(C)OC(=O)C(C)=C2O)[C@H]2/C(=C(O)/C=C/C=C/C)C(=O)[C@]1(C)C(=O)C2(C)O (stereo not given in full), the “inhibition” value is reported as -21.4% (inactive).
In the case of Cc1ccc(NCCN(C)C)c2c(=O)c3cc(O)ccc3sc12, the IC50 is reported as 46.3 µM (active).
In the case of CSCCOC(=O)C1=C(C)Nc2ccc(C)cc2S1, the IC50 is reported as 35.6 µM (active).
In the case of N/C(=N\OC(=O)N1c2ccccc2Sc2ccccc21)c1ccccc1, the “inhibition” value is reported as 28.5% (inactive).
In the case of COc1cc(/C=C2\SC(=S)N(NC(=O)c3cccc(O)c3)C2=O)ccc1O, the IC50 is reported as 67.5 µM (active).
With COc1ccc(C2NC(=O)C(C#N)=C(S)N2c2cccc(C)c2)cc1OC (stereo not given) the “inhibition” value was 3.49% (inactive).
For Nc1ccc2c(c1)OC1(CCCC1)O2, the IC50 was 26 µM (active).
With CN1CCN(Cc2coc3c(Cl)cc(Cl)cc3c2=O)CC1 the “inhibition” value was 23% (inactive).
In the case of Cc1cccc(CN2CCN(C(C)C(=O)NC(C)c3ccccc3)CC2)c1 (stereo not given), the “inhibition” value is reported as 27.7% (inactive).
With O=c1oc2ccccc2cc1-c1csc(Nc2ccc(O)cc2)n1 the IC50 was 58 µM (active).
For COc1cc(/C=N/NC2=NCCCCC2)ccc1O, the IC50 was 27.6 µM (active).
With CN1C=CC=C/C1=C(\C#N)c1nc2ccccc2[nH]1 the IC50 was 52.5 µM (active).
For CSC1=NN(c2ccccc2)CN(c2ccccc2)N1C, the IC50 was 72.1 µM (active).
For COc1cc2oc(-c3ccc(O)cc3)cc(=O)c2c(OC)c1O, the IC50 was 21.9 µM (active).
For O=[N+]([O-])c1cccc(CN2CCN(Cc3ccco3)CC2)c1, the “inhibition” value was 20.7% (inactive).
For COc1ccccc1COCC(O)CNCC1(N2CCCCC2)CCCCC1 (stereo not given), the “inhibition” value was 19.2% (inactive).
With CC1(C)CC(NC(=O)N2c3ccccc3Sc3ccccc32)CC(C)(C)N1 the “inhibition” value was 8.31% (inactive).
For Cc1ccc2nc(/N=C(\N)NC(=O)N3c4ccccc4Sc4ccccc43)nc(C)c2c1, the “inhibition” value was 17.9% (inactive).
With Oc1ccc2ccccc2c1Br the IC50 was 15.8 µM (active).
For COc1cc(NC(C)CCCNC(C)C)c2ncccc2c1OC (stereo not given), the “inhibition” value was 4.79% (inactive).
In the case of O=C(O)CCCN1C(=O)/C(=C\c2ccco2)SC1=S, the “inhibition” value is reported as -23.9% (inactive).
In the case of Cc1ccc(CN2CCN(Cc3ccco3)CC2)cc1, the “inhibition” value is reported as 24.4% (inactive).
With O=[N+]([O-])c1cnc(Sc2ccncn2)c([N+](=O)[O-])c1 the “inhibition” value was -3.25% (inactive).
For Cc1c(Cl)cccc1Nc1n[nH]c(=S)s1, the IC50 was 78.7 µM (active).
For CCN(CC)S(=O)(=O)c1ccc(N/N=C/c2ccc(O)cc2)nc1, the IC50 was 38 µM (active).
In the case of COc1ccc(NC2=NCCC2)cc1, the “inhibition” value is reported as 17.6% (inactive).
With Fc1ccc(CN2CCN(C(c3ccccc3)c3ccccc3)CC2)cc1 the “inhibition” value was 13.6% (inactive).
For CCc1nnc(NC(=O)CSCc2cc(=O)n3ccsc3n2)s1, the “inhibition” value was -4.29% (inactive).
With COc1ccc(/C=N\NC(=O)c2ccc(=O)[nH]n2)cc1O the IC50 was 26 µM (active).
With COc1cc(OC)c(C2Nc3cccc4cccc(c34)N2)c(OC)c1 the inhibition was -13.7% [at 5 µM] (inactive).
In the case of O=C(CCC1CCCC1)N1CCN(C2CCCC2)CC1, the “inhibition” value is reported as 18.7% (inactive).
With COc1ccc(OC)c(CN2CCN(Cc3ccc(OC)c(OC)c3OC)CC2)c1 the “inhibition” value was 28.4% (inactive).
In the case of C=CCc1cccc(Cl)c1OCCCNC1CCCC1, the “inhibition” value is reported as 8.95% (inactive).
With CCN1CCN(CC(=O)Nc2nc3ccccc3s2)CC1 the “inhibition” value was 28.9% (inactive).
For CCOc1cc(/C=N/NC(=O)c2c(-c3ccccc3)noc2C)ccc1O, the IC50 was 60.4 µM (active).
In the case of COc1cc(/C=N/NC(=O)c2cc3ccccc3[nH]2)ccc1O, the IC50 is reported as 20.8 µM (active).
With CCOC(=O)Nc1ccc2c(c1)Nc1ccccc1S2 the IC50 was 40.6 µM (active).
In the case of Cc1ccc(S(=O)(=O)Oc2ccc(/C=C3/C(=N)N4C(=NC3=O)SN=C4S(C)(=O)=O)cc2)cc1, the “inhibition” value is reported as 4.36% (inactive).
For CC1=NN(c2cccc(C(=O)O)c2)C(=O)/C1=C\C=C\c1ccco1, the “inhibition” value was 5.84% (inactive).
In the case of COc1cc(/C=N/N2C(=O)c3ccccc3C2=O)ccc1O, the IC50 is reported as 41.6 µM (active).
With S=c1[nH]nc(Nc2ccccc2Cl)s1 the IC50 was 51.9 µM (active).
With COc1cccc2c1C(=O)c1c(O)c3c(c(O)c1C2=O)C[C@@](O)(C(=O)CO)C[C@@H]3OC1CC(N)C(O)C(C)O1 (stereo not given in full) the “inhibition” value was 10.3% (inactive).
For Cc1cccc(C=Nc2ccc3c4c(cccc24)CC3)c1O, the IC50 was 32.6 µM (active).
For Cc1cccc2c1c1ccc3c(c1n2C)C(=O)C=CC3=O, the “inhibition” value was -14.2% (inactive).
With CCOc1cc(/C=C(\C#N)C(=O)NCC2CCCO2)ccc1O (stereo not given) the IC50 was 49.7 µM (active).
For Cc1cccn2c(=S)[nH]nc12, the IC50 was 13.4 µM (active).
In the case of COc1cccc(OC)c1C(=O)N1CCN(Cc2cccnc2)CC1, the “inhibition” value is reported as 19.6% (inactive).
In the case of COc1ccc(Br)cc1CNc1ccc(O)cc1, the IC50 is reported as 54 µM (active).
For CC1=NN(c2ccccc2)C(=O)/C1=C/C=C/c1ccc(N(C)C)cc1, the “inhibition” value was 2.39% (inactive).
For CN(C)c1ccc(N=c2sc3ccccc3n2C)cc1, the IC50 was 26.7 µM (active).
With N#CC1(Nc2ccc3c4c(cccc24)CC3)CCCCC1 the IC50 was 24.3 µM (active).
With COc1cc(NCCC(=O)c2cccs2)c(OC)cc1Cl the IC50 was 58.1 µM (active).
For COc1cc(-c2nc3ccccn3c2NCC2CCCO2)ccc1O (stereo not given), the “inhibition” value was 24.2% (inactive).
